High-throughput results from PubChem BioAssay.
Only a selection was taken, and hits are over-represented in it overall.
IDE exosite FP – exo-site inhibitors of human insulin-degrading enzyme. hit rate 6.3% among 17,000. AID 1259349. P14735. z-score at 20 µM. purified IDE, FL-6b probe fluorescence polarization; active compounds read low;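 active = z-score of -3 or lower, meaning strong loss of probe binding signal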;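 note: His-tagged human IDE residues 42-1019 made in E. coli with 30 nM FL-6b probe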
Target sequence (P14735 42-1019 limits assumed): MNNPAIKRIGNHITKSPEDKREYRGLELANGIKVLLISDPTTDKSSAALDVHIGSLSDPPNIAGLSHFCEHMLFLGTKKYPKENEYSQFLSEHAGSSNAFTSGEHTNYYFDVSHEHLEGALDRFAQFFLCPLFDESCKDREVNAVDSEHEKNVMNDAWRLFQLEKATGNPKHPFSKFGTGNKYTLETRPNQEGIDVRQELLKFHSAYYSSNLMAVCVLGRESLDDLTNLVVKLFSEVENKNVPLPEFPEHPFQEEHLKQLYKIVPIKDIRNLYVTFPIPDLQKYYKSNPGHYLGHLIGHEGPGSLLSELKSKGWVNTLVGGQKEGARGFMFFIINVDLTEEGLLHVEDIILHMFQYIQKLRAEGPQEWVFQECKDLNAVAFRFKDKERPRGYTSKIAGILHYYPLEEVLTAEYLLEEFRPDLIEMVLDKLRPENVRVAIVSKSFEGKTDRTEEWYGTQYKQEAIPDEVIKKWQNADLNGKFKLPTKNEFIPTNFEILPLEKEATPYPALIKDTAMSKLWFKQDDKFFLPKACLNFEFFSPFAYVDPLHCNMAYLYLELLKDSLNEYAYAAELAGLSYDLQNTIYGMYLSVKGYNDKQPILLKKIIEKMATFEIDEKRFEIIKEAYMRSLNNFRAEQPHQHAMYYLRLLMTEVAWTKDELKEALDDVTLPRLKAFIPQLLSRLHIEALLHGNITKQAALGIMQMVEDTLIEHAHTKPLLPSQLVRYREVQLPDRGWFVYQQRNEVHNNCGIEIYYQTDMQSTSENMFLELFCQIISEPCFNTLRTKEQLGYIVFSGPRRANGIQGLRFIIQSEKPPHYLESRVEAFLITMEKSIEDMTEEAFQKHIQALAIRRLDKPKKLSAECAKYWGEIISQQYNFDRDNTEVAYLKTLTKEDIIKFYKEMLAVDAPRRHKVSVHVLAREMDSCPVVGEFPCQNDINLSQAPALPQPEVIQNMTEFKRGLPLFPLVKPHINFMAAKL
* = called active by the depositor; ! = a repeat was not active.

SMILES	IDE exosite FP
CN(C)CC(=O)N1[C@H](CO)[C@H](c2ccc(-c3ccccc3F)cc2)[C@@H]1C#N	0.68
CCCNC(=O)N1C[C@@H]2N[C@H](C1)C2c1ccc(-c2ccc(OC)cc2)cc1 (stereo partly drawn)	-0.56
CC(=O)N1CC[C@@H]2[C@H](CO)Nc3ccc(-c4ccccc4)cc3[C@@H]21	2.1
CN(C)CC#Cc1ccc([C@H]2[C@H](CO)N3C(=O)CN(C(=O)c4ccccc4)C[C@@H]23)cc1	1.5
CC(C)CC#Cc1ccc([C@H]2[C@H](CO)N3C(=O)CN(S(C)(=O)=O)C[C@@H]23)cc1	4.6
CO[C@H]1CC[C@H]2CCOc3c(C#N)cccc3C(=O)N(C)CCCC(=O)N(C)C[C@@H]1O2	-0.19
O=C(Nc1ccccc1Cl)N1C[C@@H]2[C@H](c3ccccc31)[C@H](CO)N2C(=O)c1cccnc1	2.9
COc1ccc(C#Cc2cccc(-c3nc(C(=O)N4CCN(Cc5ccccc5)CC4)cc4c3[C@H](CCO)N(S(=O)C(C)(C)C)C4)c2)cc1OC (stereo partly drawn)	1.5
C[C@H](O)C#Cc1ccc([C@H]2[C@H]3CN(C(=O)Nc4ccccc4)CCCCN3[C@H]2CO)cc1	-1
COc1cccc(S(=O)(=O)N2CCCCN3[C@H](CO)[C@@H](c4ccc(C#CC5CC5)cc4)[C@H]3C2)c1	1.2
COc1ccc(C[C@H]2CCn3nncc3COC[C@H](CC(C)C)NC2=O)cc1	-1.5
COCC(=O)N1CCCCN2[C@@H](CO)[C@H](c3ccc(-c4ccccc4)cc3)[C@@H]2C1	0.00094
COCC(=O)N1CCCCN2[C@H](C1)[C@H](c1ccc(-c3ccccc3)cc1)[C@@H]2CO	-0.42
O=C(C1CCC1)N1CC(=O)N2[C@H](C1)[C@H](c1ccc(C#CCc3ccccc3)cc1)[C@@H]2CO	-3*
COc1ccccc1NC(=O)N1C[C@@H](O)COC[C@H]2O[C@H](CC(=O)NCCc3ccncc3)CC[C@@H]21	1.6
CC(C)N(C[C@H]1[C@@H](c2ccccc2)[C@@H](CO)N1CC1CC1)C(=O)C1CCC1	1
COc1ccc(C#Cc2ccc([C@H]3[C@H](CO)N4C(=O)CN(C(=O)c5ccccc5)C[C@@H]34)cc2)cc1	1.9
O=C(c1ccc(F)cc1)N1C[C@@H]2N[C@H](C1)C2c1ccc(-c2ccc(F)cc2)cc1 (stereo partly drawn)	3.9
O=C(C[C@@H]1CC[C@H]2[C@@H](COC[C@@H](O)CN2S(=O)(=O)c2cccc(Cl)c2)O1)N1CCOCC1	1.5
O=C(C1CCC1)N1C[C@@H]2N[C@H](C1)C2c1ccc(/C=C/c2ccccc2)cc1 (stereo partly drawn)	-1.7
CN(C)CC#Cc1ccc([C@H]2[C@@H](CO)N3CCCCN(C(=O)C4CCC4)C[C@H]23)cc1	0.063
O=C(C1CCCC1)N1CC(=O)N2[C@@H](CO)[C@@H](c3ccc(C#CC4CCCC4)cc3)[C@@H]2C1	3.1
CN(C[C@@H]1[C@@H](c2ccccc2)[C@H](CO)N1C(=O)c1ccccc1)C(=O)C1CC1	3.7
O=C(Nc1ccccc1)N1CC(=O)N2[C@H](C1)[C@H](c1ccc(-c3ccc(F)cc3)cc1)[C@@H]2CO	-0.23
Cc1ccc(S(=O)(=O)Nc2ccc3c(c2)CC(=O)N([C@@H](C)CO)C[C@H](C)[C@H](CN(C)S(=O)(=O)c2ccccc2)O3)cc1	-0.088
SMILES	IDE exosite FP
COc1ccc(C#Cc2ccc([C@@H]3[C@H]4CN(C(=O)C5CCOCC5)CC(=O)N4[C@H]3CO)cc2)cc1	3.4
C[C@H](NC(=O)C[C@H]1C=C[C@H](NS(=O)(=O)c2cccc(F)c2)[C@H](CO)O1)c1ccccc1	3.3
O=C(Nc1ccccc1F)N1CCCCN2[C@H](CO)[C@H](c3ccc(/C=C/c4ccccc4)cc3)[C@H]2C1	-4.9*
O=C(c1cccnc1)N1CCCCN2[C@H](CO)[C@@H](c3ccc(C#Cc4cccnc4)cc3)[C@@H]2C1	-0.3
COc1ccc(NC(=O)N2CC(=O)N3[C@@H](CO)[C@H](c4ccc(-c5ccccc5)cc4)[C@@H]3C2)cc1	0.99
C[C@@H](O)C#Cc1ccc([C@H]2[C@H](CO)N3CCCCN(S(=O)(=O)c4ccccc4)C[C@@H]23)cc1	2.5
COc1ccc(-c2ccc([C@@H]3[C@@H](CO)N(C(=O)NC(C)C)[C@H]3C#N)cc2)cc1	0.16
CCCNC(=O)N1[C@H](CO)[C@H](c2ccc(-c3ccccc3F)cc2)[C@@H]1C#N	-2.3
CCS(=O)(=O)N1CC(=O)N2[C@H](C1)[C@@H](c1ccc(C#CCC3CCCC3)cc1)[C@@H]2CO	1.2
COc1ccccc1-c1ccc([C@@H]2[C@@H](CO)N3CCCCN(C(=O)c4cccnc4)C[C@H]23)cc1	0.079
COc1ccc(CN(C)C[C@@H]2OCc3cnnn3CCCC(=O)N([C@H](C)CO)C[C@@H]2C)cc1	-1.5
COc1ccccc1-c1ccc([C@H]2[C@H]3CN(C(=O)c4cccnc4)CCCCN3[C@H]2CO)cc1	0.57
COc1ccccc1-c1ccc([C@H]2[C@@H](CO)N[C@@H]2CNC(=O)C2CCCC2)cc1	-11*
O=C(Nc1cc(F)ccc1F)N1CC(=O)N2[C@H](C1)[C@@H](c1ccc(-c3cccnc3)cc1)[C@@H]2CO	-8.2*
CC(C)NC(=O)N1CCCCN2[C@H](CO)[C@H](c3ccc(C#Cc4ccccc4F)cc3)[C@@H]2C1	-6.4*
COc1cccc(C#Cc2ccc([C@H]3[C@H](CO)N4C(=O)CN(C(=O)Cc5ccccc5)C[C@@H]34)cc2)c1	-0.11
CN(C)CC(=O)N1CC(=O)N2[C@@H](CO)[C@H](c3ccc(/C=C/c4ccccc4)cc3)[C@@H]2C1	-4.2*
N#C[C@@H]1[C@H](c2ccc(C#Cc3ccccc3F)cc2)[C@H](CO)N1C(=O)C1CC1	-2.4
C/C=C/c1ccc([C@H]2[C@H]3CN(Cc4ccc(C(=O)OC)cc4)CC(=O)N3[C@H]2CO)cc1	1.5
COc1ccc(-c2ccc([C@H]3[C@@H](C#N)N(C(=O)NC4CCCCC4)[C@@H]3CO)cc2)cc1	3
N#C[C@H]1[C@H](c2ccc(C#Cc3ccccc3F)cc2)[C@H](CO)N1C(=O)C1CCC1	2.2
CN1C(=O)c2cc(NC(=O)c3cnccn3)ccc2OC[C@@H]2O[C@H](CC(=O)N[C@H]3CCN(Cc4ccccc4)C3)CC[C@@H]21	-1.8
Cc1ccccc1-c1ccc(C2[C@@H]3CN(C(=O)c4cnccn4)C[C@H]2N3)cc1 (stereo partly drawn)	-20*!
COCC(=O)N1CC(=O)N2[C@H](CO)[C@H](c3ccc(C#CCc4ccccc4)cc3)[C@H]2C1	-2.9
CN(C)C(=O)c1cccc(-c2ccccc2[C@@H]2[C@@H](C#N)N(C(=O)C3CC3)[C@@H]2CO)c1	1.1
O=C(c1ccc2c(c1)OCO2)N1CC(=O)N2[C@H](C1)[C@H](c1ccc(C#CCC3CCCC3)cc1)[C@@H]2CO	2.4
COc1ccc(S(=O)(=O)Nc2ccc3c(c2)C(=O)N([C@@H](C)CO)C[C@H](C)[C@@H](CN(C)S(=O)(=O)c2ccc(Cl)cc2)OCCCC[C@@H](C)O3)cc1	2
Cc1ccccc1S(=O)(=O)N1CCCCN2[C@H](CO)[C@@H](c3ccc(-c4cncnc4)cc3)[C@H]2C1	3.3
CC[C@@H]1C/C=C\C[C@H](c2ccccc2)NC(=O)CCC(=O)N1	1
COc1cccc(C(=O)Nc2ccc3c(c2)C(=O)N(C)[C@@H]2CC[C@@H](CC(=O)N[C@@H](C)c4ccccc4)O[C@H]2CO3)c1	-0.77
